About 79,000 compounds went through this panel and 15% of them were active in at least one assay; those are over-represented in the sample as a whole. A number with no mark means an inactive call. Calls of active or inactive are those of the source. Cut-off read from the data, not from the text of the source: active = growth inhibition above about 70%; inactive = the rest. Where a SMILES comes first, the peptide text is derived from it. [ ]: non-standard residue; d: D form. The star is where a group is joined. Phe(4-NO2) = N[CH](Cc1ccc([N+](=O)[O-])cc1)C(=O)O; Boc = CC(C)(C)OC(=O)*

Assay [1] in a line: NCI Yeast Anticancer Drug Screen. Data for the rad50 strain (AID 155).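 Note: 0% = growth of vehicle-only cultures of the same strain.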 The following applies: S. cerevisiae rad50 strain growth inhibition, stronger effect = higher value. An outline of the steps:
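Vehicle-treated cultures provide the reference for the growth inhibition reported for compound-exposed, repair-deficient yeast.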

The nature of assay [2]: NCI Yeast Anticancer Drug Screen. Data for the mec2-1 strain (AID 157). The note with it: S. cerevisiae mec2-1 strain, stronger effect = higher value. The method, boiled down:
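Growth inhibition is read against vehicle-treated controls after compound exposure of the mec2-1 yeast strain, which is defective in DNA damage repair or cell cycle control.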

Assay [3] is described as follows: NCI Yeast Anticancer Drug Screen. Data for the sgs1 mgt1 strain (AID 161).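 Note: 0% = growth of cultures given vehicle only.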 The note with it: S. cerevisiae sgs1 mgt1 strain, stronger effect = higher value. The method, boiled down: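 Yeast cells carrying a defined DNA-repair defect were exposed to test compounds. Growth inhibition was measured relative to vehicle-treated controls.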
Assay [4] in a line: NCI Yeast Anticancer Drug Screen. Data for the cln2 rad14 strain (AID 165).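 Note: 0% = growth equal to vehicle treated cultures.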 The note with it: S. cerevisiae cln2 rad14 strain, stronger effect = higher value. An outline of the steps: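 Growth inhibition, relative to vehicle-treated controls, is the read-out. The test organism is a yeast strain with defined genetic alterations, cln2 rad14.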
The nature of assay [5]: NCI Yeast Anticancer Drug Screen. Data for the bub3 strain (AID 167). The note with it: S. cerevisiae bub3 mutant strain, stronger effect = higher value. The method, boiled down: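 Mutant yeast screening strain plus compound; vehicle-treated cultures serve as the 0% inhibition reference.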
Assay [6] can be described thus: NCI Yeast Anticancer Drug Screen. Data for the mlh1 rad18 strain (AID 175). The following applies: S. cerevisiae mlh1 rad18 strain growth inhibition, stronger effect = higher value. The method, boiled down:
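Cells of a genetically altered yeast strain, deficient in DNA damage repair, were treated with compound. Their growth was then compared with that of vehicle-treated cultures to give inhibition.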

Setting [7] is: at 5.0 µM (retest, dose inferred, filed as 0.5).
Where [8] appears, read: at 50.0 µM (retest, dose inferred, filed as 5.0).

With `COc1cc(/C=C2\Sc3scc(-c4cccc([N+](=O)[O-])c4)[n+]3C2=O)cc(OC)c1OC`, the growth inhibition is 1% in assay [1] (setting [7]); 94% (active) in assay [1] (setting [8]); 99% (active) in assay [1] (at 50.0 µM); -1% in assay [2] (setting [7]); 82% (active) in assay [2] (setting [8]); 99% (active) in assay [2] (at 50.0 µM). Besides, the growth inhibition is 13% in assay [3] (setting [7]); 40% in assay [3] (setting [8]); 86.2% (active) in assay [3] (at 50.0 µM); -26% in assay [4] (setting [7]); 91% (active) in assay [4] (setting [8]); 98.4% (active) in assay [4] (at 50.0 µM). The growth inhibition in assay [5] (setting [7]) was -10%; in assay [5] (setting [8]), 95% (active); in assay [5] (at 50.0 µM) it was 99.1% (active); in assay [6] (setting [7]), 5%; in assay [6] (setting [8]), 73% (active); in assay [6] (at 50.0 µM), 99% (active).

On to `O=C(CN1CCOCC1)Nc1nc(-c2ccc(Cl)cc2)cs1`, for which the growth inhibition in assay [1] (setting [7]) is 66%; in assay [1] (setting [8]) it was 94% (active); in assay [1] (at 50.0 µM) it was 79.6% (active); in assay [2] (setting [7]), 49%; in assay [2] (setting [8]), 97% (active); in assay [2] (at 50.0 µM), 53.8%. Also, the growth inhibition was 60% in assay [3] (setting [7]); 99% (active) in assay [3] (setting [8]); 86.4% (active) in assay [3] (at 50.0 µM); 46% in assay [4] (setting [7]); 90% (active) in assay [4] (setting [8]); 62% in assay [4] (at 50.0 µM). In addition, the growth inhibition is 65% in assay [5] (setting [7]); 67% in assay [5] (setting [8]); 77.6% (active) in assay [5] (at 50.0 µM); 76% (active) in assay [6] (setting [7]); 99% (active) in assay [6] (setting [8]); 85% (active) in assay [6] (at 50.0 µM).

Consider `N#CC(C(=O)CCCC(=O)Nc1cccc([N+](=O)[O-])c1)c1cccc2ccccc12` (configuration not stated), for which the growth inhibition is 8% in assay [1] (setting [7]); 10% in assay [1] (setting [8]); 32.5% in assay [1] (at 50.0 µM); 18% in assay [2] (setting [7]); 3% in assay [2] (setting [8]); 22.1% in assay [2] (at 50.0 µM). For the same molecule, the growth inhibition in assay [3] (setting [7]) is 8%; in assay [3] (setting [8]), 7%; in assay [3] (at 50.0 µM), 17.1%; in assay [4] (setting [7]), 4%; in assay [4] (setting [8]), 11%; in assay [4] (at 50.0 µM), 22.6%. In addition, the growth inhibition in assay [5] (setting [7]) was 4%; in assay [5] (setting [8]), 2%; in assay [5] (at 50.0 µM) it was 6.2%; in assay [6] (setting [7]), 5%; in assay [6] (setting [8]) it was 18%; in assay [6] (at 50.0 µM) it was 31.2%.

As for `COc1ccc2c(c1)O[C@H]1c3ccc(O)cc3OC[C@@H]21`, the growth inhibition in assay [1] (setting [7]) is 1%; in assay [1] (setting [8]), 35%; in assay [1] (at 50.0 µM) it was 72.7% (active); in assay [2] (setting [7]), 8%; in assay [2] (setting [8]), 36%; in assay [2] (at 50.0 µM), 69.5%. Also, the growth inhibition was -2% in assay [3] (setting [7]); 41% in assay [3] (setting [8]); 68% in assay [3] (at 50.0 µM); 3% in assay [4] (setting [7]); 16% in assay [4] (setting [8]); 50.3% in assay [4] (at 50.0 µM). Moreover, the growth inhibition in assay [5] (setting [7]) was 5%; in assay [5] (setting [8]), 41%; in assay [5] (at 50.0 µM) it was 74.2% (active); in assay [6] (setting [7]), 1%; in assay [6] (setting [8]), 53%; in assay [6] (at 50.0 µM), 84% (active).

On to `Cc1cc(N2C(=O)CCSC2=S)ccc1Cl`, for which the growth inhibition was 88% (active) in assay [1] (setting [7]); 28% in assay [1] (setting [8]); 90.9% (active) in assay [1] (at 50.0 µM); 7% in assay [2] (setting [7]); 27% in assay [2] (setting [8]); 88.8% (active) in assay [2] (at 50.0 µM). For the same molecule, the growth inhibition in assay [3] (setting [7]) is 48%; in assay [3] (setting [8]), 43%; in assay [3] (at 50.0 µM), 90.6% (active); in assay [4] (setting [7]) it was 47%; in assay [4] (setting [8]), 43%; in assay [4] (at 50.0 µM), 54.5%. Further, the growth inhibition in assay [5] (setting [7]) was 45%; in assay [5] (setting [8]) it was 71% (active); in assay [5] (at 50.0 µM) it was 86% (active); in assay [6] (setting [7]) it was 82% (active); in assay [6] (setting [8]), 18%; in assay [6] (at 50.0 µM) it was 87.5% (active).

Regarding `O=C1OCC2=C1C(c1ccc(Cl)cc1)c1cc3c(cc1O2)OCO3` (configuration not stated), the growth inhibition in assay [1] (setting [7]) is 8%; in assay [1] (setting [8]) it was 10%; in assay [1] (at 50.0 µM) it was -23.4%; in assay [2] (setting [7]), 9%; in assay [2] (setting [8]) it was 8%; in assay [2] (at 50.0 µM), -20.4%. Besides, the growth inhibition in assay [3] (setting [7]) is 4%; in assay [3] (setting [8]), 16%; in assay [3] (at 50.0 µM) it was -5.5%; in assay [4] (setting [7]), 2%; in assay [4] (setting [8]) it was 18%; in assay [4] (at 50.0 µM), 19.4%. The growth inhibition in assay [5] (setting [7]) is 17%; in assay [5] (setting [8]), 21%; in assay [5] (at 50.0 µM), 6.15%; in assay [6] (setting [7]), 17%; in assay [6] (setting [8]), 7%; in assay [6] (at 50.0 µM), -15.8%.

Regarding `CNC(=O)CCC(NC(=O)OC(C)(C)C)C(=O)NC(Cc1ccc([N+](=O)[O-])cc1)C(=O)NCC(=O)NC` (configuration not stated) (Boc-Glu(NHMe)-[Phe(4-NO2)]-Gly-NHMe; configuration not given here), the growth inhibition in assay [1] (setting [7]) was 9%; in assay [1] (setting [8]), -1%; in assay [1] (at 50.0 µM), -5.5%; in assay [2] (setting [7]), -3%; in assay [2] (setting [8]) it was 2%; in assay [2] (at 50.0 µM) it was -1.65%. For the same molecule, the growth inhibition in assay [3] (setting [7]) was -7%; in assay [3] (setting [8]) it was 3%; in assay [3] (at 50.0 µM) it was 8.8%; in assay [4] (setting [7]), -4%; in assay [4] (setting [8]), 4%; in assay [4] (at 50.0 µM), 37.6%. Besides, the growth inhibition was -15% in assay [5] (setting [7]); -1% in assay [5] (setting [8]); -1.9% in assay [5] (at 50.0 µM); -9% in assay [6] (setting [7]); 6% in assay [6] (setting [8]); -8.8% in assay [6] (at 50.0 µM).

`O=C(C=P(c1ccccc1)(c1ccccc1)c1ccccc1)c1ccc(Cl)cc1`: the growth inhibition in assay [1] (setting [7]) was 5%; in assay [1] (setting [8]), 98% (active); in assay [1] (at 50.0 µM), 98.8% (active); in assay [2] (setting [7]), 12%; in assay [2] (setting [8]), 99% (active); in assay [2] (at 50.0 µM), 99.2% (active). Further, the growth inhibition is 19% in assay [3] (setting [7]); 99% (active) in assay [3] (setting [8]); 99% (active) in assay [3] (at 50.0 µM); -10% in assay [4] (setting [7]); 98% (active) in assay [4] (setting [8]); 98.7% (active) in assay [4] (at 50.0 µM). The growth inhibition is 16% in assay [5] (setting [7]); 99% (active) in assay [5] (setting [8]); 98.5% (active) in assay [5] (at 50.0 µM); -16% in assay [6] (setting [7]); 99% (active) in assay [6] (setting [8]); 99% (active) in assay [6] (at 50.0 µM).

For the molecule `O=C(O)C(CCc1cccc2ccccc12)c1ccccc1` (configuration not stated), the growth inhibition in assay [1] (setting [7]) was 13%; in assay [1] (setting [8]), 97% (active); in assay [1] (at 50.0 µM) it was 99.6% (active); in assay [2] (setting [7]) it was 2%; in assay [2] (setting [8]) it was 95% (active); in assay [2] (at 50.0 µM), 99.2% (active). The growth inhibition was 5% in assay [3] (setting [7]); 98% (active) in assay [3] (setting [8]); 99.5% (active) in assay [3] (at 50.0 µM); -4% in assay [4] (setting [7]); 96% (active) in assay [4] (setting [8]); 99.3% (active) in assay [4] (at 50.0 µM). Moreover, the growth inhibition is 3% in assay [5] (setting [7]); 73% (active) in assay [5] (setting [8]); 99% (active) in assay [5] (at 50.0 µM); 5% in assay [6] (setting [7]); 98% (active) in assay [6] (setting [8]); 99.4% (active) in assay [6] (at 50.0 µM).
